Source: PubChem (The Scripps Research Institute Molecular Screening Center)
Sampled rows, rich in hits. Any-hit rate of the full collection: about 3.5%.
FBW7 activator: human FBW7 E3 ligase activation, primary screen. Q969H0. AlphaScreen FBW7–phospho-cyclin E peptide binding, activator screen. normalized activity (activation), % at 26.1 µM. actives 0.13% (n = 650,000); in the data active = normalized activity above about 1.9%;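 also: purified mutant Fbw7 with reduced substrate affinity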
GPR151 ag: activates the human receptor GPR151. activation, % at 11.2 µM. Q8TDV0. PathHunter beta-arrestin GPR151 cells, luminescence. actives 1% (n = 650,000). AID 1508602; in the data active = activation above about 4.9%;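 also: 0% = median of compound wells and 100% = cells with positive control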
Target sequence (Q8TDV0 whole entry, looked up): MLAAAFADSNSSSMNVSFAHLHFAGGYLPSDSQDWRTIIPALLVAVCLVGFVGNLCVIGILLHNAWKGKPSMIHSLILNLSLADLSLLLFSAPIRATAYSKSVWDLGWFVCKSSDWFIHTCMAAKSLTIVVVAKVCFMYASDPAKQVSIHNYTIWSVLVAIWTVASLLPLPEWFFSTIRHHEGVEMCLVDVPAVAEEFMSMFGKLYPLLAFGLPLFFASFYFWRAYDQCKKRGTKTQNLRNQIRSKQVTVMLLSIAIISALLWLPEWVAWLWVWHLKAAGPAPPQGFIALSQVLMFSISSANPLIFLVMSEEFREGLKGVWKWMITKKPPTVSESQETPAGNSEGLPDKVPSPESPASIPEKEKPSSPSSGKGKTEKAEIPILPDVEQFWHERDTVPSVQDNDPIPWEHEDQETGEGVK
MITF primary: human MITF inhibition, primary screen; actives 0.91% (n = 650,000); AID 1259374; AlphaScreen MITF homodimerization, bead proximity signal; inhibition, % at 2.6 µM; O75030; in the data active = inhibition above about 50%;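 also: 0% = vehicle wells with protein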
TEAD-YAP block: TEAD-YAP interaction inhibition. HEK-TIYL cells, TEAD-Gal4/YAP UAS-luciferase luminescence. inhibition, % at 9.12 µM. actives 1.4% (n = 640,000). AID 1259422; in the data active = inhibition above about 32%;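 also: 0% = median of test compound wells and 100% = reference inhibitor wells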
* = called active by the depositor.

`N#Cc1ccc(N2CCc3ccccc3C2)c([N+](=O)[O-])c1` gave FBW7 activator 0, GPR151 ag 0, MITF primary 1 and TEAD-YAP block -5.
`CC(C)(C)c1ccc2oc(-c3ccc(N)cc3)nc2c1` gave FBW7 activator 0, GPR151 ag 0, MITF primary 4 and TEAD-YAP block 69*.
For Cc1cc(-c2cnc(N3CCCC3)nc2C2CCN(C(=O)c3scnc3C)CC2)on1 the results were FBW7 activator 0, GPR151 ag 1, MITF primary -4 and TEAD-YAP block 60*.
Screening CCCN1C2OC3OC4C(OC3OC2N(CCC)S1(=O)=O)N(CCC)S(=O)(=O)N4CCC (stereo not drawn) returned FBW7 activator 0, GPR151 ag 0, MITF primary 4 and TEAD-YAP block -12.
Screening CC[n+]1c(/C=C2\C=Cc3cc(C)ccc3N2C)sc(C)c1C returned FBW7 activator 0, GPR151 ag 2, MITF primary 19 and TEAD-YAP block 61*.
Screening COc1cc2nc(CN(C)C(C)c3cccs3)nc(N)c2cc1OC (stereo not drawn) returned FBW7 activator 0, GPR151 ag 0, MITF primary 12 and TEAD-YAP block 4.
CC(=O)c1cccc(-c2cccc(C(=O)NCCCN3CCCC3=O)c2)c1 was read as FBW7 activator 0, GPR151 ag 0, MITF primary 8 and TEAD-YAP block -3.
CC[n+]1ccc(/C=C2\C=Cc3ccc(C)cc3N2C)cc1 was read as FBW7 activator 0, GPR151 ag 1, MITF primary 2 and TEAD-YAP block -1.
Screening COc1ccc(C(=O)N=c2nc3ccccn3s2)cc1 returned FBW7 activator 0, GPR151 ag -7, MITF primary 11 and TEAD-YAP block 70*.
O=C(Nc1cc(S(=O)(=O)Nc2ccc(Cl)cc2)ccc1Cl)C(F)(F)F was read as FBW7 activator 0, GPR151 ag -1, MITF primary 12 and TEAD-YAP block -4.
Screening COc1ccc(Nc2ccnc3c(-c4ccc(O)cc4)cnn23)cn1 returned FBW7 activator 0, GPR151 ag -2, MITF primary -15 and TEAD-YAP block 91*.
O=C(COc1ccccc1)NC(c1ccco1)c1cc(Cl)c2cccnc2c1O (stereo not drawn) was read as FBW7 activator 0, GPR151 ag -1, MITF primary 25 and TEAD-YAP block 85*.
For Cc1ccc(/C=N/NC(=O)COc2ccc(Cl)cc2[N+](=O)[O-])s1 the results were FBW7 activator 0, GPR151 ag 2, MITF primary 16 and TEAD-YAP block 6.
COc1ccc(NC(=O)c2c(NC(=O)c3cccs3)sc3c2CCC(C)C3)cc1 (stereo not drawn) was read as FBW7 activator 0, GPR151 ag 0, MITF primary -13 and TEAD-YAP block -3.
Screening Cc1nc(NCC2COc3ccccc3O2)c2c(C)c(C)sc2n1 (stereo not drawn) returned FBW7 activator 0, GPR151 ag 3, MITF primary -12 and TEAD-YAP block 47*.
NC(=O)c1ccc(NC(=O)c2ccc3ccccc3c2)cc1 was read as FBW7 activator 1, GPR151 ag 1, MITF primary 23 and TEAD-YAP block -77.
For OCCCNc1cc(-c2ccccn2)nc(-c2ccccn2)n1 the results were FBW7 activator -1, GPR151 ag 4, MITF primary 115* and TEAD-YAP block 3.
O=C(Nc1ccc(Oc2ccccc2)cc1)c1ccc(F)c(S(=O)(=O)NCCc2ccccc2)c1 was read as FBW7 activator 0, GPR151 ag 0, MITF primary -4 and TEAD-YAP block 40*.
O=C(COc1ccccc1)Nc1ccc(Oc2ccc3c(c2)C(=O)NC3=O)cc1 was read as FBW7 activator 0, GPR151 ag -1, MITF primary 8 and TEAD-YAP block 51*.
Screening Cc1c(C(=O)O)cccc1-c1ccc(/C=C(\C#N)C(=O)NCc2ccco2)o1 returned FBW7 activator 0, GPR151 ag -1, MITF primary 24 and TEAD-YAP block -21.
CC1=CC(=O)C=C/C1=N/n1c(C)nc2sc(C)c(C)c2c1=O was read as FBW7 activator 0, GPR151 ag 1, MITF primary 0 and TEAD-YAP block -5.
For O=C(c1cc(-c2ccc(O)cc2)on1)N1CCCCCC1 the results were FBW7 activator 0, GPR151 ag -1, MITF primary 6 and TEAD-YAP block 50*.
Screening CCCN1C(=O)C(=O)c2cc(C)ccc21 returned FBW7 activator 0, GPR151 ag 0, MITF primary 2 and TEAD-YAP block -3.
Screening CC(C)(C)c1ccc(-c2ncc3ccccn23)cc1 returned FBW7 activator 0, GPR151 ag -2, MITF primary 14 and TEAD-YAP block 72*.
COc1cc(C(N)=O)ccc1OCC(C)C was read as FBW7 activator 0, GPR151 ag 0, MITF primary -2 and TEAD-YAP block 0.
`Cc1cccc(-c2noc(-c3cc(C4CC4)[nH]n3)n2)c1` gave FBW7 activator 0, GPR151 ag -1, MITF primary 18 and TEAD-YAP block -33.
`CCOC(=O)c1cc2cc(C(C)=O)sc2[nH]1` gave FBW7 activator 0, GPR151 ag 0, MITF primary -2 and TEAD-YAP block -13.
For COc1ccc(COn2ccc3ccc(S(C)(=O)=O)cc32)cc1 the results were FBW7 activator 0, GPR151 ag 0, MITF primary -3 and TEAD-YAP block 42*.
For CC[C@H](C)[C@@H]1NC(=O)[C@H]2CN(C(=O)Oc3cccc4ccccc34)CCN2C1=O the results were FBW7 activator 0, GPR151 ag 1, MITF primary 11 and TEAD-YAP block 6.
O=Cc1cc(Cl)ccc1OCCOc1ccccc1 was read as FBW7 activator 0, GPR151 ag -1, MITF primary -3 and TEAD-YAP block -48.
Screening O=C(NC1CC1)c1ccc(N2CCc3ccccc32)c([N+](=O)[O-])c1 returned FBW7 activator -1, GPR151 ag -1, MITF primary 13 and TEAD-YAP block -15.
For O=C1CCC(NC2CCN(Cc3ccccc3)CC2)CCN1Cc1ccccc1Cl (stereo not drawn) the results were FBW7 activator 0, GPR151 ag -1, MITF primary -3 and TEAD-YAP block 1.
For COc1ccc(-c2nnc3n2N=C(c2ccc(O)c(O)c2)CS3)cc1 the results were FBW7 activator 0, GPR151 ag 0, MITF primary 3 and TEAD-YAP block 50*.
`O=C(O)c1cccc(-c2cnn3c(NCc4cccs4)ccnc23)c1` gave FBW7 activator 0, GPR151 ag 2, MITF primary 8 and TEAD-YAP block 94*.
CCOC(=O)c1c(NC(=O)Cc2ccccc2)sc2c1CCN(C(=O)OCC)C2 was read as FBW7 activator 5.2*, GPR151 ag 0, MITF primary -4 and TEAD-YAP block 2.
For COc1cc(Nc2nccn3c(-c4ccco4)cnc23)cc(OC)c1OC the results were FBW7 activator 0, GPR151 ag 0, MITF primary 17 and TEAD-YAP block 57*.
